# Measured values as given in PubChem BioAssay (Tox21).
# Results filed as inconclusive are left out. Values without a mark were called inactive. The source made the active and inactive calls. Calls come from the whole dose curve; as a rule, active = well fitted curve in the direction sought with a large enough effect in the repeat runs; inconclusive = weak or mixed curves; inactive = no such curve, though single readings can be large; an effect the other way counts as inactive or inconclusive.
# Assay: qHTS assay to identify small molecule antagonists of the retinoid acid receptor (RAR) signaling pathway - cell viability counter screen (AID 1159551); note: nearly all actives have a fitted effect of over 35% in size
# Details: C3RL4 cells viability, ATP luminescence (CellTiter-Glo), 6 h; series mostly up to 92.4 µM; activity change, negative = cytotoxicity: at the top concentration
# Procedure, shortened: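 In this counter screen, the RARE-luciferase line C3RL4 was exposed for 6 h at 37 C and 5% CO2 to compounds with retinol at 1 uM final. Cellular ATP, read by luminescence, served as the viability measure.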
# % is set by controls: 0 for no effect and ±100 for the full control effect.
Structure (SMILES),"activity change, negative = cytotoxicity",outcome
CCC=O,3.25%,–
CC(=O)OC/C=C(\C)CC/C=C(\C)CCC=C(C)C,–,inactive
CC(C)OC(=O)c1ccccc1,2.88%,–
CCCCCCCCCCCCN(CCCCCCCCCCCC)CCCCCCCCCCCC,2.77%,–
C1CN(CCOCCN2CCOCC2)CCO1,2.48%,–
O=C[C@H](O)[C@@H](O)[C@H](O)[C@H](O)CO,4.88%,–
CCOC(=O)c1cccc(N)c1,1.12% [at 42.5 µM],–
CC(C)CCCC(C)N (centres undefined),-1.7% [at 42.5 µM],–
C=CCOCC(CC)(CO)COCC=C,-0.878%,–
CCSC(=O)N(CC(C)C)CC(C)C,0.13%,–
CC(C)CNCC(C)C,2.22%,–
CC(C)(O)C#CC(C)(C)O,2%,–
CC(C)(CC(=O)O)C(=O)O,-0.3%,–
CC(=O)CC(C)C,0.367%,–
Cc1sccc1Br,0.136% [at 42.5 µM],–
N[C@H]1CN(c2c(F)cc3c(=O)c(C(=O)O)cn(C4C[C@H]4F)c3c2Cl)CC12CC2 (some centres undefined),0.162% [at 42.5 µM],–
CC(NC(CCc1ccccc1)C(=O)O)C(=O)N1C(=O)N(C)CC1C(=O)O (centres undefined),-1.93% [at 42.5 µM],–

Structure (SMILES),"activity change, negative = cytotoxicity",outcome
Cc1cccn2c(=O)c(-c3nnn[nH]3)cnc12,2.52% [at 19 µM],–
CCCCC/C=C\CCC=O,-0.687%,–
CCC(C)S (centres undefined),1.76% [at 3.27 µM],–
CC(C)NC(=O)NC(C)C,0.223%,–
CC(C)NCCCC1(C(N)=O)c2ccccc2-c2ccccc21,0.656% [at 42.5 µM],–
C=C(C)CS(=O)(=O)O,-2.17%,–
NS(=O)(=O)c1ccc(C(=O)O)cc1,1.31% [at 42.5 µM],–
CCC(C)C1CCCCC1=O (centres undefined),-0.315%,–
COc1cc(C(=O)N2CCCCCCC2)cc(OC)c1OC,1.66% [at 42.5 µM],–
CCCCCCCCS(=O)(=O)Cl,1.05%,–
O=c1[nH]c(=O)n([C@H]2C[C@H](O)[C@@H](CO)O2)cc1I,1.74% [at 42.5 µM],–
CC(=O)OCC(=O)[C@@]1(O)CCC2C3CCC4=CC(=O)CC[C@]4(C)C3[C@@H](O)C[C@@]21C (some centres undefined),-0.397% [at 42.5 µM],–
COc1ccc2c(c1)c(CC(=O)OCC(=O)O)c(C)n2C(=O)c1ccc(Cl)cc1,1.62% [at 42.5 µM],–
O=c1cc(CO)occ1O,-0.0073% [at 42.5 µM],–
CS(=O)(=O)O,-2.38%,–
c1ccc(CC2=NCCN2)cc1,-0.952% [at 42.5 µM],–
COCCCOCCCOC,-1.25%,–

# Assay: qHTS assay to identify small molecule antagonists of the retinoic acid receptor (RAR) signaling pathway (AID 1159552; note: nearly all actives have a fitted effect of over 50% in size)
# Details: C3RL4 RARE luciferase reporter, retinol-stimulated, 6 h; series mostly up to 92.4 µM; activity, negative = inhibition: at the top concentration
# Procedure, shortened: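 Retinol at 1 uM final stimulated RARE-luciferase expression in C3RL4 cells exposed to test compounds for 6 hr at 37 C. Reduced luminescence, read 30 min after detection reagent, indicated pathway antagonism.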
Structure (SMILES),"activity, negative = inhibition",Potency
CCC=O,2.28%,–
CC(=O)OC/C=C(\C)CC/C=C(\C)CCC=C(C)C,–,inactive
CC(C)OC(=O)c1ccccc1,-1.21%,–
CCCCCCCCCCCCN(CCCCCCCCCCCC)CCCCCCCCCCCC,-2.53%,–
C1CN(CCOCCN2CCOCC2)CCO1,10.7%,–
CCOC(=O)c1cccc(N)c1,91.3% [at 42.5 µM],–
CC(C)CCCC(C)N (centres undefined),0.569% [at 42.5 µM],–
C=CCOCC(CC)(CO)COCC=C,-1.62%,–
CCSC(=O)N(CC(C)C)CC(C)C,3.15%,–
CC(C)CNCC(C)C,3.4%,–
CC(C)(O)C#CC(C)(C)O,-2.17%,–
CC(C)(CC(=O)O)C(=O)O,-1.32%,–
CC(=O)CC(C)C,7.93%,–
Cc1sccc1Br,6.33% [at 42.5 µM],–
N[C@H]1CN(c2c(F)cc3c(=O)c(C(=O)O)cn(C4C[C@H]4F)c3c2Cl)CC12CC2 (some centres undefined),16.2% [at 42.5 µM],–
CC(NC(CCc1ccccc1)C(=O)O)C(=O)N1C(=O)N(C)CC1C(=O)O (centres undefined),5.24% [at 42.5 µM],–
Cc1cccn2c(=O)c(-c3nnn[nH]3)cnc12,1.95% [at 19 µM],–

Structure (SMILES),"activity, negative = inhibition",Potency
CCCCC/C=C\CCC=O,-2.07%,–
CCC(C)S (centres undefined),-4.13% [at 3.27 µM],–
CC(C)NC(=O)NC(C)C,69.2%,–
CC(C)NCCCC1(C(N)=O)c2ccccc2-c2ccccc21,8.81% [at 42.5 µM],–
C=C(C)CS(=O)(=O)O,-3.53%,–
NS(=O)(=O)c1ccc(C(=O)O)cc1,4.81% [at 42.5 µM],–
CCC(C)C1CCCCC1=O (centres undefined),13.7%,–
COc1cc(C(=O)N2CCCCCCC2)cc(OC)c1OC,5.11% [at 42.5 µM],–
CCCCCCCCS(=O)(=O)Cl,-2.67%,–
O=c1[nH]c(=O)n([C@H]2C[C@H](O)[C@@H](CO)O2)cc1I,73.6% [at 42.5 µM],–
CC(=O)OCC(=O)[C@@]1(O)CCC2C3CCC4=CC(=O)CC[C@]4(C)C3[C@@H](O)C[C@@]21C (some centres undefined),0.597% [at 42.5 µM],–
COc1ccc2c(c1)c(CC(=O)OCC(=O)O)c(C)n2C(=O)c1ccc(Cl)cc1,2.08% [at 42.5 µM],–
O=c1cc(CO)occ1O,-0.0677% [at 42.5 µM],–
CS(=O)(=O)O,-2.01%,–
c1ccc(CC2=NCCN2)cc1,-1.59% [at 42.5 µM],–
COCCCOCCCOC,1.61%,–

# Assay: qHTS assay to identify small molecule agonists of the retinoic acid receptor (RAR) signaling pathway (AID 1159553); note: potency is the fitted concentration of half-maximal effect
# Details: C3RL4 RARE luciferase reporter, agonist, 6 h; series mostly up to 73.3 µM; activation: at the top concentration
# Procedure, shortened: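 In this cell-based screen, 1,000 C3RL4 cells per well were cultured overnight, dosed with test chemicals in DMSO for 6 hr, and assessed for RARE luciferase luminescence.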
Structure (SMILES),activation,Potency
CCC=O,1.48% [at 94.8 µM],–
CC(C)OC(=O)c1ccccc1,3.88% [at 94.8 µM],–
CCCCCCCCCCCCN(CCCCCCCCCCCC)CCCCCCCCCCCC,0.0266%,–
C1CN(CCOCCN2CCOCC2)CCO1,0.31%,–
CCOC(=O)c1cccc(N)c1,4.09%,–
CC(C)CCCC(C)N (centres undefined),0.252%,–
C=CCOCC(CC)(CO)COCC=C,0.963%,–
CCSC(=O)N(CC(C)C)CC(C)C,0.669%,–
CC(C)CNCC(C)C,0.128%,–
CC(C)(O)C#CC(C)(C)O,-0.389% [at 94.8 µM],–
CC(C)(CC(=O)O)C(=O)O,0.489%,–
CC(=O)CC(C)C,-0.544%,–
Cc1sccc1Br,-0.212%,–
N[C@H]1CN(c2c(F)cc3c(=O)c(C(=O)O)cn(C4C[C@H]4F)c3c2Cl)CC12CC2 (some centres undefined),0.059%,–
CC(NC(CCc1ccccc1)C(=O)O)C(=O)N1C(=O)N(C)CC1C(=O)O (centres undefined),-0.561%,–
Cc1cccn2c(=O)c(-c3nnn[nH]3)cnc12,1.79% [at 34.3 µM],–

Structure (SMILES),activation,Potency
CCCCC/C=C\CCC=O,-2.82%,–
CCC(C)S (centres undefined),1.68% [at 3.75 µM],–
CC(C)NC(=O)NC(C)C,–,969 nM (active)
CC(C)NCCCC1(C(N)=O)c2ccccc2-c2ccccc21,-1.32%,–
C=C(C)CS(=O)(=O)O,0.548%,–
NS(=O)(=O)c1ccc(C(=O)O)cc1,0.577%,–
CCC(C)C1CCCCC1=O (centres undefined),-0.0127%,–
COc1cc(C(=O)N2CCCCCCC2)cc(OC)c1OC,-0.547%,–
CCCCCCCCS(=O)(=O)Cl,-1.48% [at 94.8 µM],–
O=c1[nH]c(=O)n([C@H]2C[C@H](O)[C@@H](CO)O2)cc1I,0.922%,–
CC(=O)OCC(=O)[C@@]1(O)CCC2C3CCC4=CC(=O)CC[C@]4(C)C3[C@@H](O)C[C@@]21C (some centres undefined),-7.52%,–
COc1ccc2c(c1)c(CC(=O)OCC(=O)O)c(C)n2C(=O)c1ccc(Cl)cc1,-0.401%,–
O=c1cc(CO)occ1O,-5.44%,–
CS(=O)(=O)O,-1.97% [at 94.8 µM],–
c1ccc(CC2=NCCN2)cc1,-1.64%,–
COCCCOCCCOC,0.727%,–
